Source: PubChem BioAssay AID1159580 (chemical genetic matrix, 2015)
Hit rate of the full screen: of about 5,500 compounds, about 2,000 (36%) were called active. Another 18% or so got no clear call; they are omitted. No stated cut-off is given here; in the data, active means normalized growth mostly below about 0.91 (no sharp cut-off); inconclusive means no clear call, values can overlap the other calls; inactive means mostly above about 0.92. The list shows a part of the results.

Experiment: chemical genetic growth profiling, strain panel (AID 1159580);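 further: tested at 20 µM; growth read once vehicle control cultures reached saturation at 30 °C; 1 = growth at the plate median or of vehicle wells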
Conditions: S. cerevisiae deletion strains, growth OD

Measured: normalized growth

COc1ccc(-c2oc3cc(OC)c(OC)c(OC)c3c(=O)c2OC)cc1
active: locus YAL026C, strain drs2, stronger effect = lower value 0.881 | locus YBL061C, strain skt5, stronger effect = lower value 0.911 | locus YBR009C, strain hhf1, stronger effect = lower value 0.899 | locus YDR137W, strain rgp1, stronger effect = lower value 0.797 | locus YDR392W, strain spt3, stronger effect = lower value 0.421 | locus YER155C, strain BEM2 (second series), stronger effect = lower value 0.84 | locus YGL253W, strain hxk2, stronger effect = lower value 0.89 | locus YHR142W, strain chs7, stronger effect = lower value 0.718 | locus YLR221C, strain rsa3, stronger effect = lower value 0.907 | locus YLR262C, strain YPT6 (second series), stronger effect = lower value 0.795 | locus YLR320W, strain mms22, stronger effect = lower value 0.815 | locus YNL071W, strain lat1, stronger effect = lower value 0.734
inactive: locus YAL021C, strain ccr4, stronger effect = lower value 0.993 | locus YAL030W, strain snc1, stronger effect = lower value 0.979 | locus YBR023C, strain chs3, stronger effect = lower value 0.919 | locus YBR171W, strain sec66, stronger effect = lower value 0.978 | locus YBR231C, strain swc5, stronger effect = lower value 0.93 | locus YBR279W, strain paf1, stronger effect = lower value 0.982 | locus YCL011C, strain gbp2, stronger effect = lower value 0.955 | locus YCL016C, strain dcc1, stronger effect = lower value 0.948 | locus YCL061C, strain MRC1, stronger effect = lower value 0.964 | locus YCL069W, strain vba3, stronger effect = lower value 0.993 | locus YCR088W, strain abp1, stronger effect = lower value 0.991 | locus YDL005C, strain med2, stronger effect = lower value 0.982 | locus YDL040C, strain nat1, stronger effect = lower value 0.984 | locus YDR001C, strain nth1, stronger effect = lower value 0.982 | locus YDR069C, strain doa4, stronger effect = lower value 0.987 | locus YDR159W, strain sac3, stronger effect = lower value 0.982 | locus YDR195W, strain ref2 1.04 | locus YDR297W, strain sur2, stronger effect = lower value 0.976 | locus YDR334W, strain swr1, stronger effect = lower value 0.98 | locus YDR335W, strain msn5, stronger effect = lower value 0.985 | locus YEL003W, strain gim4, stronger effect = lower value 0.977 | locus YEL037C, strain rad23, stronger effect = lower value 0.982 | locus YEL061C, strain CIN8 (second series), stronger effect = lower value 0.98 | locus YER015W, strain faa2, stronger effect = lower value 0.981 | locus YER016W, strain bim1, stronger effect = lower value 0.988 | locus YER111C, strain swi4, stronger effect = lower value 0.983 | locus YFR010W, strain ubp6, stronger effect = lower value 0.981 | locus YGL167C, strain pmr1, stronger effect = lower value 0.976 | locus YGL173C, strain kem1, stronger effect = lower value 0.97 | locus YGL227W, strain vid30, stronger effect = lower value 0.987 | locus YGL240W, strain doc1, stronger effect = lower value 0.959 | locus YHR013C, strain ard1, stronger effect = lower value 0.87 | locus YHR027C, strain rpn1, stronger effect = lower value 0.983 | locus YHR030C, strain SLT2, stronger effect = lower value 1.02 | locus YHR079C, strain IRE1, stronger effect = lower value 1.02 | locus YJL092W, strain hpr5, stronger effect = lower value 0.984 | locus YJL095W, strain BCK1 (second series), stronger effect = lower value 0.972 | locus YJL095W, strain BCK1, stronger effect = lower value 0.959 | locus YJL115W, strain asf1, stronger effect = lower value 0.997 | locus YJL129C, strain trk1, stronger effect = lower value 0.907 | locus YJL154C, strain vps35, stronger effect = lower value 0.994 | locus YJL164C, strain tpk1, stronger effect = lower value 0.928 | locus YJL166W, strain qcr8, stronger effect = lower value 0.934 | locus YJL187C, strain SWE1, stronger effect = lower value 0.98 | locus YJR066W, strain TOR1, stronger effect = lower value 0.967 | locus YKL160W, strain elf1, stronger effect = lower value 0.945 | locus YKR026C, strain gcn3, stronger effect = lower value 0.978 | locus YKR091W, strain srl3, stronger effect = lower value 0.99 | locus YLL001W, strain dnm1, stronger effect = lower value 0.953 | locus YLL026W, stronger effect = lower value 0.983 | locus YLL041C, strain sdh2, stronger effect = lower value 0.985 | locus YLR027C, strain aat2, stronger effect = lower value 0.96 | locus YLR113W, strain HOG1, stronger effect = lower value 0.887 | locus YLR258W, strain gsy2, stronger effect = lower value 0.967 | locus YLR342W, strain FKS1, stronger effect = lower value 0.989 | locus YLR357W, strain rsc2, stronger effect = lower value 0.896 | locus YLR370C, strain arc18, stronger effect = lower value 0.969 | locus YLR384C, strain iki3, stronger effect = lower value 0.974 | locus YML120C, strain ndi1, stronger effect = lower value 0.966 | locus YMR058W, strain fet3, stronger effect = lower value 0.959 | locus YMR125W, strain sto1, stronger effect = lower value 0.96 | locus YMR129W, stronger effect = lower value 0.992 | locus YMR205C, strain PFK2, stronger effect = lower value 0.926 | locus YMR231W, strain pep5, stronger effect = lower value 1 | locus YNL183C, strain NPR1, stronger effect = lower value 0.928 | locus YNL209W, strain ssb2, stronger effect = lower value 0.989 | locus YNL248C, strain rpa49, stronger effect = lower value 0.984 | locus YNL322C, strain KRE1 (second series), stronger effect = lower value 0.98 | locus YNR049C, strain mso1, stronger effect = lower value 0.991 | locus YOR001W, strain rrp6, stronger effect = lower value 0.978 | locus YOR070C, strain gyp1, stronger effect = lower value 0.978 | locus YOR080W, strain dia2, stronger effect = lower value 0.991 | locus YOR083W, strain WHI5, stronger effect = lower value 0.915 | locus YOR106W, strain vam3, stronger effect = lower value 0.942 | locus YOR231W, strain MKK1, stronger effect = lower value 1.02 | locus YOR265W, strain rbl2, stronger effect = lower value 0.968 | locus YOR270C, strain vph1, stronger effect = lower value 0.785 | locus YOR290C, strain snf2, stronger effect = lower value 0.88 | locus YPL051W, strain arl3, stronger effect = lower value 0.927 | locus YPL078C, strain atp4, stronger effect = lower value 0.93 | locus YPL106C, strain sse1, stronger effect = lower value 0.944 | locus YPL240C, strain hsp82, stronger effect = lower value 0.969 | locus YPL256C, strain CLN2, stronger effect = lower value 1.04
